Experimental findings from the supplement of paper PMC12024529 are described below.

This assay deals with HEK293 WT BDD-FVIII-Gluc. In words: secreted FVIII-Gluc luciferase Z-score vs DMSO control; higher = more FVIII-Gluc secretion. Conditions: 5 µM. As to the method: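 Natural plant-compound library (480 compounds, ST catalogue IDs) screened on HEK293 cells stably expressing WT BDD-FVIII-Gaussia luciferase fusion at 5 µM. Secreted Gluc activity in the medium is given as a Z-score relative to DMSO controls.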

On to `CO[C@@H]1[C@@H](O[C@@H]2O[C@H](C)[C@@H](O[C@H]3C[C@@](C)(O)[C@@H](OC(=O)CC(C)C)[C@H](C)O3)[C@H](N(C)C)[C@H]2O)[C@@H](CC=O)C[C@@H](C)[C@@H](O)/C=C/C=C/C[C@@H](C)OC(=O)C[C@H]1OC(C)=O`, for which the “secreted FVIII-Gluc luciferase Z-score” value was 0.0728. Under `O=c1c(-c2ccc(O[C@@H]3O[C@H](CO)[C@@H](O)[C@H](O)[C@H]3O)cc2)coc2cc(O)cc(O)c12` stands 0.683; under `CC(C)CCCC(C)C1CCC2C3CC=C4CC(O)CCC4(C)C3CCC12C` (centres undefined), 0.231. Under `COc1ccc2oc(-c3ccccc3)c(OC)c(=O)c2c1` stands 0.232; under `COc1c2ccoc2cc2oc(=O)ccc12`, 0.335; under `COc1cc2cc3c4c(cc(OC)c(OC)c4c2cc1OC)CCN3C`, 0.0768. Under `O=C1c2ccccc2C(=O)c2c1ccc(O)c2O` stands 0.508.

As for `CC(=O)O[C@H]1C(=O)[C@@]2(C)C([C@H](OC(=O)c3ccccc3)[C@]3(O)C[C@H](OC(=O)[C@@H](O)[C@@H](NC(=O)c4ccccc4)c4ccccc4)C(C)=C1C3(C)C)[C@]1(OC(C)=O)CO[C@@H]1C[C@@H]2O` (some centres undefined), the “secreted FVIII-Gluc luciferase Z-score” value is -3.56. In the case of `C[C@H](CCC(=O)O)[C@H]1CC[C@H]2[C@@H]3[C@H](O)C[C@@H]4C[C@H](O)CC[C@]4(C)[C@H]3CC[C@]12C`, the “secreted FVIII-Gluc luciferase Z-score” value worked out at 0.787. As to `CO[C@H]1/C=C/O[C@@]2(C)Oc3c(C)c(O)c4c(O)c(c(C=O)c(O)c4c3C2=O)NC(=O)/C(C)=C\C=C\[C@H](C)[C@H](O)[C@@H](C)[C@@H](O)[C@@H](C)[C@H](OC(C)=O)[C@@H]1C`, the “secreted FVIII-Gluc luciferase Z-score” value worked out at 1.13. In the case of `CC1=CC(=O)C2=C(C)CCC3C(C)C(=O)OC3C12` (centres undefined) it was 0.0708. Under `O=C(O)c1cc(=O)c2ccccc2[nH]1` stands 0.496. For `Oc1cc2c(cc1O)[C@H]1c3ccc(O)c(O)c3OC[C@@]1(O)C2`, the “secreted FVIII-Gluc luciferase Z-score” value was 0.368.

`OCC1OC(n2cnc3cncnc32)C(O)C1O` (centres undefined): the “secreted FVIII-Gluc luciferase Z-score” value is -0.247.

With `O=C(N[C@H](CO)[C@H](O)c1ccc([N+](=O)[O-])cc1)C(Cl)Cl`, the “secreted FVIII-Gluc luciferase Z-score” value is 0.907. Under `COc1cn(C2OC(CO)C(O)C2O)c(=O)[nH]c1=O` (centres undefined) stands -0.271; under `CC[C@@H]1[C@H]2CCCCN3[C@H]2[C@H](C[C@H]3[C@@H]2C[C@H](C)C(=O)O2)[C@@H]2[C@H]1OC(=O)[C@H]2C`, -0.0302; under `CC(C)(S)[C@H](N)C(=O)O`, 0.41. In the case of `COc1ccc2[nH]c(=O)c3c(c2c1)OC(C)(C)C=C3` it was -1.14. Under `COc1cc(/C=C/C(=O)CC(=O)/C=C/c2ccc(O)c(OC)c2)ccc1O` stands 0.567. In the case of `O=c1cc(-c2ccccc2O)oc2c1ccc1ccccc12`, the “secreted FVIII-Gluc luciferase Z-score” value worked out at 0.301. Turning to `CC1C(=O)OC2CC34C5CC(C(C)(C)C)C36C(OC(=O)C6O)OC4(C(=O)O5)C21O` (centres undefined), the “secreted FVIII-Gluc luciferase Z-score” value was -0.604. In the case of `CC1=CCC2(C)CCC(O)(C(C)C)C2C(OC(=O)c2ccc(O)cc2)C1` (centres undefined) it was 0.752; in that of `C[C@H]1O[C@@H](O[C@H]2[C@@H](O)C[C@H](O[C@H]3[C@@H](O)C[C@H](O[C@H]4CC[C@@]5(C)[C@H](CC[C@@H]6[C@@H]5CC[C@]5(C)[C@@H](C7=CC(=O)OC7)CC[C@]65O)C4)O[C@@H]3C)O[C@@H]2C)C[C@H](O)[C@@H]1O`, -4.57; in that of `CC(=O)[C@@H]1[C@H]2[C@H](C(=O)[C@H]3OC[C@@H]2O3)[C@H]2C=Cc3ccccc3N21`, 0.187.

For `COc1cc2c(C=O)c3c4c(cc(OC)c(OC)c4c2cc1OC)CCN3C`, the “secreted FVIII-Gluc luciferase Z-score” value was 0.315. In the case of `CO[C@H]1/C=C/O[C@@]2(C)Oc3c(C)c(O)c4c(O)c(c(/C=N/N5CCN(C)CC5)c(O)c4c3C2=O)NC(=O)/C(C)=C\C=C\[C@H](C)[C@H](O)[C@@H](C)[C@@H](O)[C@@H](C)[C@H](OC(C)=O)[C@@H]1C` it was -0.504; in that of `COc1ccc(-c2oc3ccccc3c(=O)c2O)cc1`, -1.09; in that of `O=c1c(O)c(-c2cc(O)c(O)c(O)c2)oc2cc(O)cc(O)c12`, 0.93. Under `CC(=O)OC1CCC2(C)C3CCC4(C)C(CC5CCCCC54C(C)=O)C3CC(=O)C2(O)C1` (centres undefined) stands 0.153; under `O=c1cc(-c2cccc(O)c2)oc2cccc(O)c12`, 0.424; under `O=C(O)C(=O)Cc1ccccc1`, 0.46. Under `C[S+]([O-])CCC(N)C(=O)O` (centres undefined) stands 1.1; under `Nc1ncnc2c1ncn2[C@H]1C[C@H](O)[C@@H](CO)O1`, 1.23.

As to `COc1ccc(C2CC(=O)c3c(O)cc(OC4OC(COC5OC(C)C(O)C(O)C5O)C(O)C(O)C4O)cc3O2)cc1O` (centres undefined), the “secreted FVIII-Gluc luciferase Z-score” value turned out to be 0.438. Under `COc1ccc2c(c1)[C@@]1(C)CCC[C@](C)(CO)C1CC2` (some centres undefined) stands 0.437; under `CC[C@H](/C=C/[C@@H](C)[C@H]1CC[C@H]2[C@@H]3CC=C4C[C@@H](O)CC[C@]4(C)[C@H]3CC[C@]12C)C(C)C`, 0.586; under `O=C1CC(c2ccc(O)cc2)Oc2cc(O)cc(O)c21` (centres undefined), -0.524. Under `O=c1cc(-c2ccc(O)c(O)c2)oc2cc(OC3OC(CO)C(O)C(O)C3O)cc(O)c12` (centres undefined) stands -0.168.
